Assay results reported in PMC4336329 (PLoS ONE, 2015).
In all, about 310,000 compounds went through this assay and about 2,200 (0.71%) showed an effect of 50% or more. The effect is printed as a negative number. The list comes from a sample in which strong results are over-represented; it also holds similar structures and randomly drawn compounds.

target: human ether-à-go-go-related gene (hERG) potassium channel (human, UniProt Q12809); assay: primary screen, population patch clamp on CHO cells stably expressing hERG; higher = less effect of the substance
Sequence (Q12809 whole entry, looked up): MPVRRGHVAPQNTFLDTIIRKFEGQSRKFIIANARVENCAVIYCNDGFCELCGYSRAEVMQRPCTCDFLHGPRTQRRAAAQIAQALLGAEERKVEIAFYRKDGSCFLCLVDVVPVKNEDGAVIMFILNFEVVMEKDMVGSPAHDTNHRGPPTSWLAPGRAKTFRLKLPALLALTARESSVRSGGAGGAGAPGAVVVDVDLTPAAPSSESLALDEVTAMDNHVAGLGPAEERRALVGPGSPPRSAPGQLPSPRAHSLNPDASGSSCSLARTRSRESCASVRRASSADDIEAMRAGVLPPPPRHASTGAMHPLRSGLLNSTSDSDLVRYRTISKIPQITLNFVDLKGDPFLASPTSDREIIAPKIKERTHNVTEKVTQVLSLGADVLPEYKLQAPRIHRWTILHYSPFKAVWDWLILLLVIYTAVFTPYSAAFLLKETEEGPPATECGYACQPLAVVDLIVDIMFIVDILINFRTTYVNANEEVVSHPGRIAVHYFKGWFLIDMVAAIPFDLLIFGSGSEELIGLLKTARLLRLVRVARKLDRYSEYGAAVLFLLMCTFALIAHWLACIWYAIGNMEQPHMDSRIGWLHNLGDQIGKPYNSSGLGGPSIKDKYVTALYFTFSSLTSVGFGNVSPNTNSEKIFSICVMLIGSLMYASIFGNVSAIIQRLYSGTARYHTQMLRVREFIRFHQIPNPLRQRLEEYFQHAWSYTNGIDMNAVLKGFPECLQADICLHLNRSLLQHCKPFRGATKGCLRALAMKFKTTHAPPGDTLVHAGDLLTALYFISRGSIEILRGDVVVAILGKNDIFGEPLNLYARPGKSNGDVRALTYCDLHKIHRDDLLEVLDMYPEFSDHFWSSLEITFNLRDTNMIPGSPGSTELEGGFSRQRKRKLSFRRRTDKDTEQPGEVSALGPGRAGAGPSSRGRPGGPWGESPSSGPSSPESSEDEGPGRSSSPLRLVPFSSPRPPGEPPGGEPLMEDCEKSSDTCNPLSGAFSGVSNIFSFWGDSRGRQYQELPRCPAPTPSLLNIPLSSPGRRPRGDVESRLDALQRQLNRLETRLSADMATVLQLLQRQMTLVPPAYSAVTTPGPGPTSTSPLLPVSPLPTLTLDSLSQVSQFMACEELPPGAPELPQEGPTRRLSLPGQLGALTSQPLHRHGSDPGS

Going from `COc1ccccc1C(=O)Nc1nnc(-c2ccco2)s1` to `COc1ccccc1NC(=O)Cn1nnc(-c2ccccc2NC(=O)c2ccco2)n1`, the “hERG current change (%, negative = inhibition) at 1uM” value rises from 13.9% to 14.7%.

Going from `C=CCC1c2cccc(C(=O)O)c2C(=O)N1c1cccc(C)c1` (stereo not shown) to `COc1ccc(F)cc1C(=O)C1CCCN(Cc2cccn2-c2cccnc2)C1` (stereo not shown), the “hERG current change (%, negative = inhibition) at 1uM” value falls from 11.5% to 5.09%.

Compared with `CN(C)c1ccc(C2CC(=O)C=C(Nc3ccccc3N)C2)cc1` (stereo not shown), `COc1ccc(-c2c[n+]3c4n2CCCCC4=C(c2ccccc2)C3)cc1.[Br-]` is lower in “hERG current change (%, negative = inhibition) at 1uM” value: 13.8% for the first, -74.7% for the second.

Going from `CCOc1ccc(NC(=O)CCN2CCN(c3ccccc3)CC2)cc1` to `COc1ccc(-c2c[n+](CC(=O)c3ccccc3)c3n2CCCCC3)cc1.[Br-]`, the “hERG current change (%, negative = inhibition) at 1uM” value rises from 3.48% to 13.7%.

Compared with `CCOc1ccccc1NC(=O)C(OC(=O)c1ccccc1)c1ccccc1` (stereo not shown), `CCOc1ccccc1CN1CCCC(C(=O)c2cc(F)ccc2F)C1` (stereo not shown) is lower in “hERG current change (%, negative = inhibition) at 1uM” value: 32.8% for the first, -16.6% for the second.

Going from `Cn1c(Cn2nnc3ccccc32)nnc1SCC(=O)Nc1nccs1` to `CC(=O)c1cc2c(cc1NC(=O)CSc1nc3ccccc3[nH]1)OCO2`, the “hERG current change (%, negative = inhibition) at 1uM” value falls from 10.6% to -2.99%.

Going from `CCOC(=O)c1c(NC(=O)CCS(=O)(=O)c2ccccc2)sc2c1CCN(C(C)C)C2.Cl` to `CC(C)N1CCc2c(sc(NC(=O)CCS(=O)(=O)c3ccccc3)c2C(N)=O)C1.Cl`, the “hERG current change (%, negative = inhibition) at 1uM” value rises from -64.6% to -2.04%.

Going from `CCOC(=O)c1c(NC(=O)CCS(=O)(=O)c2ccccc2)sc2c1CCN(C)C2.Cl` to `Cc1ccc(CNC(=O)COC(=O)c2ccc(S(=O)(=O)N(C)C)cc2)cc1`, the “hERG current change (%, negative = inhibition) at 1uM” value rises from -9.18% to 17.8%.

Compared with `CN(C)S(=O)(=O)c1cc(NC(=O)CNCCN2CCOCC2)ccc1Cl.O=C(O)C(=O)O`, `O=C(Nc1ccc(Cl)cc1)c1cc(S(=O)(=O)N2CCOCC2)cs1` is lower in “hERG current change (%, negative = inhibition) at 1uM” value: 7.62% for the first, -7.43% for the second.

Going from `O=C(c1cc(F)ccc1F)C1CCCN(C(=O)CSc2ccccn2)C1` (stereo not shown) to `O=C(c1cc(F)ccc1F)C1CCCN(Cc2cccn2-c2ccccn2)C1` (stereo not shown), the “hERG current change (%, negative = inhibition) at 1uM” value falls from -3.1% to -83.1%.

Going from `O=C(C1CCCN(CCCc2ccccc2)C1)N1CCCCC1` (stereo not shown) to `O=C(c1cc(F)ccc1F)C1CCCN(CCCc2ccccc2)C1` (stereo not shown), the “hERG current change (%, negative = inhibition) at 1uM” value falls from -5.07% to -76.6%.

Compared with `COc1ccc(F)cc1C(=O)C1CCCN(Cc2ccc(Oc3ncccn3)cc2)C1` (stereo not shown), `COc1ccc(F)cc1C(=O)C1CCCN(Cc2cccn2-c2ccccn2)C1` (stereo not shown) is lower in “hERG current change (%, negative = inhibition) at 1uM” value: -34.8% for the first, -89.9% for the second.

First: COc1ccc(C(=O)C2CCCN(Cc3cccn3-c3ccccn3)C2)cc1F (stereo not shown)
Second: COc1ccc(C(=O)C2CCCN(Cc3cn(C)nc3-c3ccccc3)C2)cc1F (stereo not shown)
The “hERG current change (%, negative = inhibition) at 1uM” value of the first is lower: -87.1% for the first, -19.1% for the second.

Going from `O=C(c1cc(F)ccc1F)C1CCCN(Cc2cccc(Cl)c2)C1` (stereo not shown) to `COc1ccc(C(=O)C2CCCN(Cc3ccc(F)cc3F)C2)cc1F` (stereo not shown), the “hERG current change (%, negative = inhibition) at 1uM” value falls from 8.46% to 3.8%.

Going from `COCCCN(Cc1ccco1)C(=O)Cn1ncc2c([nH]c3ccccc32)c1=O` to `CCCCCCCn1c(=N)n(CC(O)c2ccco2)c2ccccc21.Cl` (stereo not shown), the “hERG current change (%, negative = inhibition) at 1uM” value falls from -5.46% to -76.8%.

Compared with `O=C(N/N=C1/CCc2ccccc21)C1CC1`, `Cc1ccc2oc(C(=O)NCC3CCOCC3)c(C)c2c1` is higher in “hERG current change (%, negative = inhibition) at 1uM” value: 6.47% for the first, 10.3% for the second.

Going from `CCN(CC)c1ccc2ccc(=O)oc2c1` to `CCOC(=O)C1(C)Oc2ccc(S(=O)(=O)CC)cc2NC1=O` (stereo not shown), the “hERG current change (%, negative = inhibition) at 1uM” value rises from 7.92% to 16.3%.

Compared with `O=C(NNC(=O)c1ccc(Cl)c(S(=O)(=O)Nc2ccc(Cl)cc2)c1)c1ccc(=O)[nH]c1`, `Cc1ccc(-c2csc(NC(=O)c3ccc(F)cc3)c2C(=O)O)cc1` is higher in “hERG current change (%, negative = inhibition) at 1uM” value: 14.5% for the first, 16% for the second.

First: COc1ccc(-c2nnc3ccc(SCC(=O)N4CCCCC4)nn23)cc1OC
Second: COc1ccc(C(=O)C[n+]2cc(-c3ccc(OC)cc3)n3c2CCCC3)cc1.[Br-]
The “hERG current change (%, negative = inhibition) at 1uM” value of the first is lower: 6.34% for the first, 11.5% for the second.

Compared with `Cc1cc2nc(-c3ccc(=O)[nH]c3)n(C)c2cc1C`, `Cc1[nH]nc2c1C(C(C)c1ccccc1)C(C#N)=C(N)O2` (stereo not shown) is lower in “hERG current change (%, negative = inhibition) at 1uM” value: 11% for the first, 7.79% for the second.

First: COCCn1nnnc1C(c1ccccn1)N1CCN(c2cc(C)ccc2C)CC1.Cl (stereo not shown)
Second: Cl.N=c1n(CCN2CCCC2)c2ccccc2n1CC(O)c1ccco1 (stereo not shown)
The “hERG current change (%, negative = inhibition) at 1uM” value of the first is higher: 9.25% for the first, -3.97% for the second.

First: O=C(C[n+]1cc(-c2ccc(Cl)cc2)n2c1CCCCC2)c1ccccc1.[Br-]
Second: Clc1ccc(C[n+]2cc(-c3ccccc3)n3c2CCC3)cc1.[Cl-]
The “hERG current change (%, negative = inhibition) at 1uM” value of the first is lower: -2.53% for the first, 7.34% for the second.

Going from `Clc1ccc(C2=C3CCCCn4c(-c5ccccc5)c[n+](c43)C2)cc1.[Br-]` to `COc1ccc(-c2c[n+]3c4n2CCCCC4=C(c2ccc(Br)cc2)C3)cc1.[Br-]`, the “hERG current change (%, negative = inhibition) at 1uM” value rises from -83.1% to -79.6%.

Compared with `COc1ccc(-n2c(-c3ccc(Br)cc3)c[n+]3c2CCCCC3)cc1.[Br-]`, `COc1ccc(-c2c[n+]3c(n2-c2ccccc2)CCCCC3)cc1.[Br-]` is higher in “hERG current change (%, negative = inhibition) at 1uM” value: -24.6% for the first, 2.74% for the second.

First: COc1cc2c(cc1OC)CN(S(C)(=O)=O)CC2
Second: O=C(O)C(=O)O.O=[N+]([O-])c1cccc(CN2CCN(Cc3ccc(Cl)cc3)CC2)c1
The “hERG current change (%, negative = inhibition) at 1uM” value of the first is higher: 16.5% for the first, -27.2% for the second.

First: Fc1cccc(CCN2CCNC[C@@H]2CC2CCCCC2)c1
Second: CCCn1c(=N)n(CC(O)c2ccco2)c2ccccc21.Cl (stereo not shown)
The “hERG current change (%, negative = inhibition) at 1uM” value of the first is higher: 1.12% for the first, -13.8% for the second.

Compared with `Cl.Cn1c(=N)n(CC(O)c2ccco2)c2ccccc21` (stereo not shown), `CCn1c(=N)n(CC(O)c2ccco2)c2ccccc21.Cl` (stereo not shown) is lower in “hERG current change (%, negative = inhibition) at 1uM” value: 1.97% for the first, -7.63% for the second.

`CCN(CC)CCn1c(=N)n(CC(O)c2ccco2)c2ccccc21.Cl` (stereo not shown) was tested, and the “hERG current change (%, negative = inhibition) at 1uM” value was -54.6%.
